Source: PubChem (Broad Institute)
Tg IFNy HTS: T. gondii growth inhibition with IFN-gamma, primary screen, cell-based; hit rate 3.8% among 69,000; Toxoplasma gondii growth in IFN-gamma-treated host cells; hits give low values; activity change, negative = inhibition, % (test concentration not listed); AID 1259416, 2018; in the data active = activity change below about -70%, passing the limit was not always enough;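 also: host cells are HeLa cells infected with Toxoplasma gondii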
Large screens that a line does not name were inactive; ! = not active in a repeat. This excerpt belongs to a sample that is enriched for hits.

CCCc1[nH]ncc1C(=O)N1CCCC(c2[nH]ncc2-c2ccc(F)cc2)C1 (stereo not given)	none
C=CCN1CCN(C(=O)C2CC=CC2)Cc2cccnc21	none
COc1ccccc1Cn1ncc2c1CCCC2NC(=O)c1cc(-c2cccs2)no1 (stereo not given)	Tg IFNy HTS -77
CN1CCN(C(=O)c2ccc(CC3CCCNC3)cc2)CC1 (stereo not given)	none
CNC(=O)c1ccccc1Sc1ccc2c(/C=C/c3ccccn3)n[nH]c2c1	Tg IFNy HTS -75!
CCCc1cc(C(=O)N2CCCC(c3cc4ccccc4cn3)C2)n(C)n1 (stereo not given)	none
Cc1cc(NC(=O)Nc2ccccc2Oc2ccccc2)c(C(F)(F)F)o1	none
Nc1ncnc2c1ncn2C1CCCO1 (stereo not given)	none
Cn1c2c(c(=O)n1C)CN(S(=O)(=O)c1ccccc1)CCC2	Tg IFNy HTS -75
COc1ccc(-c2cccc(-c3noc(C)n3)c2)c(OC)c1OC	Tg IFNy HTS -75
CNC1(c2ccc(OC)cc2)Oc2ccccc2C(C#Cc2ccccc2)=C1C (stereo not given)	Tg IFNy HTS -107
CCCN(CC#Cc1ccccc1)C(=O)c1ccc(CO)cc1	none
CC(Cc1cn(C)c2ccc(F)cc12)NC(=O)Cn1nnc(-c2ccccc2)n1 (stereo not given)	none
Cc1nn(-c2ccc(F)cc2)c(C)c1CNC(=O)COc1ccc2c(c1)OCO2	none
O=C(c1ccncc1)N1C[C@H]2CN(CC3CC3)C(=O)[C@@H]2C1	none
CCCc1cc(=O)[nH]c(SCC(=O)N2CCN(c3ccccc3OC)CC2)n1	none
O=C(c1cccs1)N1C[C@@H]2COC[C@@]2(COc2cccnc2)C1	none
N#CCN(CC#N)S(=O)(=O)c1ccc(F)cc1	none
O=C(/C=C/c1ccc(Cl)cc1)NCCc1ccccc1	none
COc1ccc2[nH]c3c(c2c1)CCNC31C(=O)N(CCC(C)C)c2ccccc21 (stereo not given)	none
C[C@@H]1CN([C@H](C)CO)C(=O)c2cc(NC(=O)Nc3ccc(C(F)(F)F)cc3)ccc2O[C@@H](C)CCCCO[C@H]1CN(C)S(=O)(=O)c1ccc(Cl)cc1	none
CC(=O)Nc1ccc(C23CC4CC(CC(C4)C2)C3)c(C)c1	none
Cc1oc(-c2ccc(NC(=O)COc3ccccc3)cc2)nc1Cn1cccn1	none
COc1cc(N2CCCn3cnc(COC(C)C)c3C2)ncn1	none
Cc1nc(NCCn2cccn2)c2cnn(C)c2n1	none
CC(C)CN1C[C@@H]2CCN(C(=O)NC3CCCC3)CC[C@H]2S1(=O)=O	none
CCOc1ccccc1CC(=O)N1C[C@@H]2[C@@H]3CC[C@@H](C3)[C@@H]2C1	none
COCC(NC(=O)c1c(O)cccc1O)c1ccnn1C (stereo not given)	none
Cc1cc2ncc(C3=NNC(O)(C(F)(F)F)C3)c(C)n2n1 (stereo not given)	none
COc1ccc(S(=O)(=O)Nc2ccc3c(c2)C(=O)N([C@H](C)CO)C[C@@H](C)[C@@H](CN(C)Cc2ccc(C(F)(F)F)cc2)OCCCC[C@H](C)O3)cc1	Tg IFNy HTS -119.7
COc1cccc(CNC(=O)Cn2ncc3c(N4CCCCCC4)ncnc32)c1	none
Cc1cc(C)n(CC2(CNC(=O)CN3CCCN(C)CC3)CC2)n1	none
c1csc(-c2nc3ccc4ccccc4c3c3c2CCC3)c1	none
COc1cc(N2C[C@@H]3C[C@H](C(=O)NCCN(C)C)N(C)[C@@H]3C2)ncn1	none
COc1cc(C(=O)OCCCN(C)C)cc(OC)c1OC	none
CS(=O)(=O)NC1CCOC2(CCN(Cc3cc(F)ccc3F)CC2)C1 (stereo not given)	none
Cc1cccn2c(CC(=O)N3CCC(O)(CN(C)C)C3)cnc12 (stereo not given)	none
C=CCO[C@H]1CC[C@@H]2[C@H]1OCCN2C(=O)/C=C/c1cccs1	none
COC(=O)c1cnc(Sc2ccc(Cl)cc2)nc1C(F)(F)F	Tg IFNy HTS -101
COc1ccc2c(c1)NC1(CCN(S(=O)(=O)c3c(C)noc3C)CC1)c1cccn1-2	none
COc1cc(OC)c(NC(=O)Nc2ccc(-c3nc(-c4ccc(C)cc4)co3)cc2)cc1Cl	Tg IFNy HTS -77
C[C@H](CO)N1C[C@H](C)[C@H](CN(C)S(=O)(=O)c2ccc(Cl)cc2)OCCCC[C@H](C)Oc2ccc(NC(=O)Nc3ccc(C(F)(F)F)cc3)cc2C1=O	none
COc1ccc(OC)c(C2CCN(C(=O)CCNC(=O)c3ccc(F)cc3)C2)c1 (stereo not given)	none
COc1ccc(C(=O)Nc2ccc(-c3nc(Cn4cc(C)cn4)c(C)o3)cc2)cc1F	none
CC(C)(C)Cn1c(N)nc2ccc(-c3[nH]c(C(C)(C)C)nc3-c3ccc(F)cc3)nc21	Tg IFNy HTS -83
CC1c2ncc(CNC(=O)C3CC3)n2CCN1Cc1ccccn1 (stereo not given)	none
CC1(C)Cc2ccccc2CN1C(=O)c1cn(CC2CCCNC2)nn1 (stereo not given)	none
CN1CCOCC2(CCCN(C(=O)Cc3ccsc3)C2)C1 (stereo not given)	none
CCOC(=O)c1ccc(NC(=O)CCOc2cccc(C)c2)cc1	none
Cc1ccc2[nH]c3c(c2c1)CCc1nonc1-3	Tg IFNy HTS -99
COc1ccc(S(=O)(=O)N(C)C[C@@H]2OCCCC[C@H](C)Oc3ccc(NC(=O)Cc4ccccc4)cc3C(=O)N([C@@H](C)CO)C[C@H]2C)cc1	Tg IFNy HTS -125
Cc1oc(-c2ccc(NC(=O)c3ccc(F)c(Cl)c3)cc2)nc1Cn1cccn1	none
Cc1ccc(S(=O)(=O)Nc2cncc(C(=O)N3CCC(C(N)=O)CC3)c2)cc1	none
COc1cc(C(F)(F)F)cc(C(F)(F)F)c1C(=O)Oc1ccc(Cl)cc1	Tg IFNy HTS -96
O=C(Cn1ncc2c(N3CCCCCC3)ncnc21)Nc1ccc(F)cc1	none
C=C1/C(=C\C=C2/CCC[C@]3(C)[C@@H]([C@H](C)/C=C/C=C/C(O)(CC)CC)CC[C@@H]23)C[C@@H](O)C[C@@H]1O	none
CC(C)c1ccccc1NC(=O)c1ccc(-c2ccccc2CO)o1	none
C=CCOCc1cncc2c1CCN(C(=O)c1ccncc1)C2	none
N#Cc1cc2c(ccc3ccccc32)oc1=N	none
CC(C)(C)NC(=S)N/N=C1/CCCc2occc21	Tg IFNy HTS -95.3
COc1ccc(-c2cc3c(C)nc(N)nc3n(C3CCC(OCCO)CC3)c2=O)cn1 (stereo not given)	Tg IFNy HTS -83
CN(Cc1ncc[nH]1)C(=O)COc1ccc2c(c1)OCO2	none
COCc1nnc(NC(=O)c2cc(-c3ccc(F)cc3)n(C)n2)s1	none
CN(Cc1cc(-c2ccccc2)no1)Cc1coc2ccccc2c1=O	none
O=C(NCc1ccccn1)c1nn(CCc2ccccc2)c2c1CN(C(=O)c1ccccn1)CC2	none
C[C@]12CCC(=O)C=C1CC[C@@H]1[C@@H]2CC[C@@]2(C)[C@H]1CC[C@]2(O)C(=O)CO	none
Cc1nc(N2CCCC2)nc2c1CCN(S(=O)(=O)c1ccccc1)CC2	none
COc1ccc2c3c([nH]c2c1)[C@@H](CO)N(S(C)(=O)=O)CC31CCN(CC2CCCC2)CC1	Tg IFNy HTS -107
CN(C)CC1COC2(CCCN(C(=O)c3ccc4ccccc4n3)C2)C1 (stereo not given)	none
